The structures appear in SMILES notation. Structures can show the parent of a compound that is named as a salt.

In the assay the test system is Danio rerio larvae (5 dpf). Kind of assay: combined optomotor response (time in upper well half, down vs up moving lines, periods 7-14) minus DMSO control (percentage points); higher = stronger optomotor response than DMSO larvae. The settings on record: 10 µM; exposure time: 3 h pre-incubation + 3 h imaging. On the procedure:
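Wild-type 5 dpf zebrafish larvae (n=48 per drug, 96-well plates, 28.5 °C) were exposed to Tocris FDA-approved library compounds at 10 µM (0.1% DMSO) for 3 h before and 3 h during imaging. Images were taken every 6 s during visual and acoustic stimuli, and larvae were tracked with Z-LaP Tracker. Each measure is the treated-group mean minus the DMSO control mean (n=844), in percentage points. This mapping covers compounds with 5-character plate codes.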
For the molecule `COc1ccc(C(CN(C)C)C2(O)CCCCC2)cc1` (stereo unspecified) [Venlafaxine hydrochloride], the combined optomotor response is -1.24.

For the origin of these results see the supplement of paper PMC9950053.
